We go through 14 compounds from PubChem BioAssay.

Assay [1] has as its system XIP peptide (Xip251-270) binding. Briefly: XIP fragment 251-270 binding compounds – biochemical, small-molecule microarray, fluorescence 635/667 nm, 0.1 µg/mL protein, primary screen (AID 1182). To be noted: fluorescent protein binding, 635 nm, higher = more signal, called active from +8 up or from −8 down.
The subject of a further assay is XIP peptide (Xip251-270). Briefly: compounds binding XIP fragment 251-270 – biochemical, small-molecule microarray, fluorescence 635/667 nm, 0.5 µg/mL protein, primary screen (AID 1183). To be noted: fluorescence 635 nm, higher = more signal.
Assay [2] can be described thus: blood-stage malaria parasite viability loss – strain 3D7, DAPI fluorescence, 100 nL, primary screen (AID 1184).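 Further: parasites grown inside human red blood cells in medium with human serum.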 To be noted: P. falciparum 3D7 growth, 3 d, higher = more signal.
Assay [3] concerns the target Homeobox protein Hox-A13 (Mus musculus) (UniProt Q62424). Kind of assay: disruptors of Hoxa13 oligonucleotide interaction – biochemical, fluorescence polarization, labeled oligonucleotide, primary screen (AID 1185). The settings on record: Hoxa13:DNA binding, 15 min, higher = more signal, called active from +8 up or from −8 down. A general note: Polarisation of emitted light reports the rotation of a fluorescent probe.

The nature of assay [4]: blockers of DNA damage checkpoint Chk1 activation – imaging, HeLa, hydroxyurea, phospho-Chk1 antibody, percent positive cells, primary screen (AID 1186). The settings on record: hydroxyurea-induced phospho-Chk1 immunofluorescence imaging, higher = more signal.
Assay [5] can be described thus: blockers of DNA damage checkpoint Chk1 activation – imaging, HeLa, hydroxyurea, phospho-Chk1 nuclear intensity, primary screen (AID 1187). The settings on record: hydroxyurea-induced phospho-Chk1 immunofluorescence imaging, higher = more signal.

The source made the active and inactive calls. Unless noted, how the calls were made is not given here.

Homeobox protein Hox-A13 (Mus musculus), sequence (Q62424 whole entry, looked up): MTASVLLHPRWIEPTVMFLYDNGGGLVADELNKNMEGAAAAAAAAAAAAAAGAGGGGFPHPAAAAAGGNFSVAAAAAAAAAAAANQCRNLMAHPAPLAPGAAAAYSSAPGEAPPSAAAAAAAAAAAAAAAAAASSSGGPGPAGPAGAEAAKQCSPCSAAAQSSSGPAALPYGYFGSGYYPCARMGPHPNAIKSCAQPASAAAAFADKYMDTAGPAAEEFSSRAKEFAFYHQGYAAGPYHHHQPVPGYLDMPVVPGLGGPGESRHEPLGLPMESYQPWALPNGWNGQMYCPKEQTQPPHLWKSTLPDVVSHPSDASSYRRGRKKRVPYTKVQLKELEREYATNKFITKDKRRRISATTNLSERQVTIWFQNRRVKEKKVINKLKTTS

On to `COC(=O)C(CC#Cc1ccc2c(c1)[C@]1(C(=O)N2)[C@H](c2ccccc2OCCO)N2[C@H](c3ccccc3)[C@H](c3ccccc3)OC(=O)[C@H]2[C@@H]1C(=O)Nc1nc2ccccc2s1)C(=O)OC`, for which the results for the composite z-score (in assay [1]; with XIP peptide (Xip251-270)) were 1.32 (inactive) and 0.727, respectively. Moreover, the z-score in assay [2] is -2; in assay [3] it was 0.787 (inactive); in assay [4], -0.0918 (inactive); in assay [5], -0.269 (inactive).
For `C=C[C@@H](O)[C@H]1CC(c2ccccc2)=NO1`, the values for the composite z-score (in assay [1]; in the assay with XIP peptide (Xip251-270)) were 0.465 (inactive) and -0.299, respectively. The z-score is 0.99 in assay [2], -0.345 (inactive) in assay [3], -0.386 (inactive) in assay [4] and -0.573 (inactive) in assay [5].
For `CC(C)C[C@H]1NC(=O)[C@H](C)NC(=O)[C@@]23C(=O)N[C@@H](Cc4ccccc4)C2[C@H](C)[C@@]2(C)O[C@H]2C3/C=C/C/C=C\CNC1=O` (some centres undefined), the composite z-score was 1.2 (inactive) in assay [1] and 0.685 in the assay with XIP peptide (Xip251-270). For the same compound, the z-score is 0.96 in assay [2], -6.14 (inactive) in assay [3], -0.454 (inactive) in assay [4] and -0.576 (inactive) in assay [5].
As for `COCCOC(=O)N1C(=O)[C@@]2(c3cc(C#CCCO)ccc31)[C@H](C(=O)NC[C@H](O)c1ccccc1)[C@H]1C(=O)O[C@H](c3ccccc3)[C@H](c3ccccc3)N1[C@@H]2c1ccccc1OCCO`, the values for the composite z-score (in assay [1]; in the assay on XIP peptide (Xip251-270)) were 0.355 (inactive) and 0.564, respectively. For the same compound, the z-score in assay [2] is -0.89; in assay [3], -2.38 (inactive); in assay [4] it was 0.308 (inactive); in assay [5] it was 0.431 (inactive).
Regarding `COCCCNC(=O)[C@]1(CCS(=O)(=O)c2ccccc2)N=C(c2ccc(OCCCO)cc2)O[C@@H]1c1ccccc1`, the composite z-score in assay [1] is 1.47 (inactive); with XIP peptide (Xip251-270) it was 0.919. The z-score in assay [2] was -2.13; in assay [3], -4.72 (inactive); in assay [4] it was -0.369 (inactive); in assay [5], -0.42 (inactive).
In the case of `COCCOC(=O)N1C(=O)[C@@]2(c3cc(C#CCC(C(=O)OC)C(=O)OC)ccc31)[C@H](c1ccc(OCCO)cc1)N1[C@H](c3ccccc3)[C@H](c3ccccc3)OC(=O)[C@H]1[C@@H]2C(N)=O`, the values for the composite z-score (in assay [1]; in the assay with XIP peptide (Xip251-270)) were 0.335 (inactive) and 0.803, respectively. Further, the z-score in assay [2] was -1.96; in assay [3] it was -1.07 (inactive); in assay [4], -0.154 (inactive); in assay [5], 0.0321 (inactive).
Regarding `C[C@]12C(=O)N(CCCO)[C@@H]3C(=O)N(c4ccc(Cl)cc4)CC=CC31O[C@@H]1/C=C\CCCOC(=O)C12` (some centres undefined), the composite z-score is -0.232 (inactive) in assay [1] and -0.271 with XIP peptide (Xip251-270). The z-score was 0.571 in assay [2], -6.08 (inactive) in assay [3], -0.647 (inactive) in assay [4] and -0.0294 (inactive) in assay [5].
For the compound `C[N+](C)(C)CCCC[C@@H]1NC(=O)[C@H]2C[C@@H](C(=O)NCCCCCCN)[C@@H](c3cccc(OCCO)c3)N2C1=O`, the composite z-score was 1.25 (inactive) in assay [1] and 0.527 with XIP peptide (Xip251-270). Also, the z-score in assay [2] was -0.997; in assay [3], -2.38 (inactive); in assay [4] it was -0.699 (inactive); in assay [5], -0.146 (inactive).
On to `CC(C)CCC[C@@H](C)[C@H]1CC[C@@]2(C)C3=C(CC[C@]12C)[C@@]1(C)CC[C@H](OC(=O)c2ccc(N)cc2)C(C)(C)C1CC3` (some centres undefined), for which the composite z-score in assay [1] is 0.141 (inactive); with XIP peptide (Xip251-270), 0.132. For the same compound, the z-score in assay [2] is 0.0753; in assay [3] it was -1.09 (inactive); in assay [4] it was -0.516 (inactive); in assay [5], -0.736 (inactive).
Turning to `COc1ccc(C#Cc2ccc3c(c2)[C@]2(C(=O)N3)[C@H](c3ccc(OCCO)cc3)N3[C@H](c4ccccc4)[C@H](c4ccccc4)OC(=O)[C@H]3[C@@H]2C(=O)N2CCN(c3ncccn3)CC2)cc1`, the figures for the composite z-score (in assay [1]; with XIP peptide (Xip251-270)) were -0.138 (inactive) and 0.0154, respectively. Further, the z-score in assay [2] was -1.31; in assay [3], 1.1 (inactive); in assay [4], -0.246 (inactive); in assay [5], -0.0676 (inactive).
As to `OCCCC1=CC(c2cccs2)N(Cc2cccc(OC(F)(F)F)c2)CC1` (centres undefined), the composite z-score in assay [1] is -0.512 (inactive); in the assay on XIP peptide (Xip251-270) it was 0.754. The z-score in assay [2] is -0.717; in assay [3] it was -2.9 (inactive); in assay [4] it was 0.439 (inactive); in assay [5] it was 0.513 (inactive).
In the case of `C[N+](C)(C)CCCCNC(=O)[C@H]1C[C@H]2C(=O)NCC(=O)N2[C@H]1c1ccc(O)cc1`, the composite z-score was 0.696 (inactive) in assay [1] and 0.922 in the assay on XIP peptide (Xip251-270). For the same compound, the z-score was 0.258 in assay [2], -0.735 (inactive) in assay [3], -1.02 (inactive) in assay [4] and -0.701 (inactive) in assay [5].
As for `COc1ccc([Si](C)(C)[C@@H]2[C@@H](CC(=O)N3Cc4ccccc4C[C@H]3CO)O[C@]3(C(=O)N(Cc4cccc(N5CCCCC5=O)c4)c4ccccc43)[C@H]2C)cc1`, the composite z-score in assay [1] was 1.63 (inactive); in the assay on XIP peptide (Xip251-270), 0.737. Also, the z-score in assay [2] was -2.91; in assay [3], -2.57 (inactive); in assay [4] it was -0.559 (inactive); in assay [5] it was -0.304 (inactive).
With `CCOC(=O)C[C@H]1[C@H](OC(=O)c2ccc(C(=O)c3ccccc3)cc2)[C@@H](NC(=O)C2CCCCC2)c2cc(OCCCO)ccc2N1C(=O)Cc1ccc(OC)cc1`, the composite z-score in assay [1] was 0.963 (inactive); in the assay with XIP peptide (Xip251-270), 0.242. The z-score in assay [2] was -1.12; in assay [3], -2.28 (inactive); in assay [4], 0.542 (inactive); in assay [5], -0.129 (inactive).
